# Sampled rows, rich in hits. Any-hit rate of the full collection: about 0.086%.
# CBFb RUNX1 block: inhibitors of human CBF-beta and RUNX1 interaction; Q01196+Q13951; AlphaScreen CBFb-His/RUNX1-biotin binding, biochemical; Potency, µM (series often up to 59.8 µM), hits mostly inhibitors; 230,000 tested, under 10 active; AID 1477
#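 AlphaScreen binding: CBFb-His and RUNX1-biotin (30 nM each) preincubated 20 min, compound added for 15 min, then nickel and streptavidin beads for 90 min, all at room temperature. Disruption of the interaction by any mechanism counts as activity.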
# MBNL1 CUG block: MBNL1-poly(CUG) RNA binding inhibition. TR-FRET MBNL1-His/biotin-(CUG)12 binding, 665/545 ratio. AID 2675. actives 0.036% (n = 280,000). Q9NR56. Potency, µM (titrated, usually from 57.5 µM), most hits filed as inhibitors; active means well fitted inhibition curve with a large enough effect in the signal ratio, with a control signal flat, not every such curve was filed as active; inconclusive means small, poorly fitted or top-dose-only effect, or effect the other way, or a change in a side signal; inactive means no such curve, though single readings can be large or run the other way; the % refers to the signal ratio
# Target sequence (Q9NR56 whole entry, looked up): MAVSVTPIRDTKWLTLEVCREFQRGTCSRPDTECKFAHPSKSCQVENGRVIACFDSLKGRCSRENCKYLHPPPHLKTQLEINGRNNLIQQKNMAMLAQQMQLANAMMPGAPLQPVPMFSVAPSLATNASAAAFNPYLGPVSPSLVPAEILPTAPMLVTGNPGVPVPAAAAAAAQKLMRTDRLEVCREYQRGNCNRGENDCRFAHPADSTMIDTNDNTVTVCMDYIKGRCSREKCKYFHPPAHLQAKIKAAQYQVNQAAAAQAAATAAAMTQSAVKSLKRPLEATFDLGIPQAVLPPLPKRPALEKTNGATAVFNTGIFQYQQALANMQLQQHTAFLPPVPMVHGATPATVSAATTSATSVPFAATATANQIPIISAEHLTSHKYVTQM
#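 His-tagged MBNL1 binding to biotinylated (CUG)12 RNA was measured by TR-FRET using terbium anti-His antibody (0.055 ng/ul final) and streptavidin-XL665 (5 nM final). Compounds were titrated 92 nM to 58 uM; 60 min at room temperature.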
# Integrin act MD: activates integrin-mediated alleviation for muscular dystrophy; alpha7betagal myoblasts, beta-gal FDG fluorescence, 48 h; Potency, µM (series often up to 38.3 µM), actives largely listed as activators; actives 0.064% (n = 350,000); AID 624291; further: nearly all actives have a fitted effect of over 60% in size
#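 alpha7betagal+/- myoblasts (passage 13, 250/well) treated 48 h at 37C with compounds at 1:260 dilution of DMSO stock. Lysed, then beta-galactosidase activity read as FDG fluorescence (ex 480/em 540) after 30 min, with pre-read for autofluorescence.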
# TCR activator: activates T cell receptor signaling. primary human leukocytes, anti-CD3, IL-2 HTRF, 48 h. Potency, µM (highest dose often 9.22 µM), usual class: activators. 330,000 tested, under 10 active
#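 TCR engagement came from a-CD3 beads alone, with compounds added to primary human leukocytes for 48 hr. Secreted IL-2 bridged europium cryptate- and d2-labelled anti-IL-2 antibodies, giving FRET emission at 665nm after 320nm excitation.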
# MBNL1-CUG FRET: MBNL1-poly(CUG) RNA binding inhibition confirmed | actives 50% (n = 140) | TR-FRET MBNL1-His / biotin-(CUG)12 binding, 60 min | shares compounds with MBNL1 CUG block | Potency, µM (titrated, usually from 57.6 µM), hits mostly inhibitors
# MBNL1 AlphaScrn: confirmation of MBNL1-(CUG)12 RNA binding inhibitors, orthogonal format; actives 30% (n = 140); AlphaScreen MBNL1-His / biotin-(CUG)12 binding; shares compounds with MBNL1 CUG block; Potency, µM (series often up to 57.7 µM), actives largely listed as inhibitors; AID 493205
# Menin-MLL HTRF: MBNL1-CUG RNA binding inhibitor counterscreen activity | shares compounds with MBNL1 CUG block | His-Menin/biotin-MLL peptide TR-FRET counterscreen | Potency, µM (doses to about 57.6 µM), most hits filed as inhibitors | actives 20% (n = 120) | AID 651843
# Numbers stand for hits; . = inactive; ? = inconclusive; / = no result shown. Unless noted, the call rests on the fitted dose curve; in most records, active means well fitted curve in the direction sought with a large enough effect; inconclusive means small, poorly fitted or top-dose-only effect, or another doubt; inactive means no such curve, though single readings can be large; an effect the other way counts as inactive or inconclusive.
SMILES,CBFb RUNX1 block,MBNL1 CUG block,Integrin act MD,TCR activator,MBNL1-CUG FRET,MBNL1 AlphaScrn,Menin-MLL HTRF
Nc1ccc2c(c1)C(=O)C(=O)c1ccccc1-2,.,?,.,.,?,6.5µM,.
O=C(O)c1ccc(CNCc2cccc(OCc3ccc(F)cc3)c2)cc1,/,.,.,.,/,/,/
COc1ccc2c(c1)C(NC(=O)C(F)(F)F)CC2=O (stereo unspecified),.,?,.,.,/,/,/
COc1ccc(N2CCN(CC(=O)Nc3ccc(-n4cnnn4)cc3)CC2)cc1,.,.,.,.,.,?,.
Cn1nccc1NC(=O)Nc1cccc(Cl)c1,.,32µM,.,.,?,?,33µM

# Assay outcomes from PubChem BioAssay.
